From PubChem BioAssay (NCATS)
Several values for one entry are separate records, joined by “and”; a condition that tells them apart may be missing. Identical values can stand only once. Results filed as inconclusive are left out. Activity calls are given as the source filed them. The call rests on the fitted dose curve; in most records, active means well fitted cell-killing curve with a large enough effect; inconclusive means small, poorly fitted or top-dose-only effect; inactive means flat fitted curve, though single readings scatter.

Experiment: Cell Viability - LYMP2-009 (AID 968);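 further: cells exposed to compound for 24 h at 37 °C; nearly all actives have a fitted effect of over 55% in size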; further: potency means the concentration at half of the fitted maximal effect;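 on activity change, negative = viability loss: 0% = DMSO alone and the full-kill end = tetraoctylammonium bromide at 92 µM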
Conditions: LYMP2-009 lymphoblastoid cell viability; series mostly up to 92.2 µM; activity change, negative = viability loss: at the top concentration

Structure (SMILES)	activity change, negative = viability loss	Potency
CCCN(CCC)C(=O)SCC	-3.54% (inactive)	
COc1ccc2nc(N)sc2c1	-2.88% (inactive)	
ClCCCl	-3.21% (inactive)	
CCC(O)OC(O)CC (centres undefined)		inactive
C=Cc1ccccc1Cl	-7.37% (inactive)	
c1ccc2c(c1)c1cccc3ccc4cccc2c4c31	-2.19% (inactive)	
Cc1cccc([N+](=O)[O-])c1C	-11.9% (inactive)	
CCCCCCCCO	-3.83% (inactive)	
CC(C)=CCCC(C)CCO (centres undefined)	-13% (inactive)	
O=[N+]([O-])c1cccc(Cl)c1Cl	-0.172% (inactive)	
CCO[Si](CCCN)(OCC)OCC	-5.52% (inactive)	
Clc1cc(Cl)c(Cl)cc1Cl	-11.7% (inactive)	
CCO	-10.8% (inactive)	
C=CC(=O)OCCOCCOCCOCCOC(=O)C=C		15.8 µM (active)
Clc1cc(Cl)c(Cl)c(Cl)c1Cl	3.33% (inactive)	
CCCCC(CC)CN (centres undefined)		inactive
O=NO		inactive
c1ccc2c(c1)[nH]c1ccccc12	1.69% (inactive)	
OCCNCCO	-6.88% (inactive)	
Nc1ccc(Cl)cc1Cl	-7.27% (inactive)	
CCC(C)c1ccccc1O (centres undefined)		inactive
CC1=CC(C)(C)Nc2ccccc21		inactive
CN(C)C=O		inactive
Cc1ccc(N)c([N+](=O)[O-])c1	1.67% (inactive)	
CCCCOCCO		inactive
CC(=O)OC/C=C(\C)CCC=C(C)C	4.99% (inactive)	

Experiment: Cell Viability - LYMP2-011 (AID 969); further: nearly all actives have a fitted effect of over 60% in size; further: potency means the concentration at half of the fitted maximal effect;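 on viability change, negative = cytotoxic: 0% = DMSO only and full inhibition = 92 µM tetraoctylammonium bromide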
Conditions: LYMP2-011 lymphoblastoid cells viability; series mostly up to 92.2 µM; viability change, negative = cytotoxic: at the top concentration
Method in brief: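 Acute toxicity is scored as a concentration-dependent drop in intracellular ATP of a human lymphoblastoid line after 24 hr treatment. Values are AC50s modeled with the Hill equation.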

Structure (SMILES)	viability change, negative = cytotoxic	Potency
CCCN(CCC)C(=O)SCC	-5.7% (inactive)	
COc1ccc2nc(N)sc2c1	-12.3% (inactive)	
ClCCCl	-7.18% (inactive)	
CCC(O)OC(O)CC (centres undefined)		inactive
C=Cc1ccccc1Cl	3.87% (inactive)	
c1ccc2c(c1)c1cccc3ccc4cccc2c4c31	-5.14% (inactive)	
Cc1cccc([N+](=O)[O-])c1C	-6.36% (inactive)	
CCCCCCCCO	-0.0691% (inactive)	
CC(C)=CCCC(C)CCO (centres undefined)	-0.178% (inactive)	
O=[N+]([O-])c1cccc(Cl)c1Cl	1.95% (inactive)	
CCO[Si](CCCN)(OCC)OCC	3.96% (inactive)	
Clc1cc(Cl)c(Cl)cc1Cl	-6.64% (inactive)	
CCO	-1.28% (inactive)	
C=CC(=O)OCCOCCOCCOCCOC(=O)C=C		20 µM (active) and 25.1 µM (active)
Clc1cc(Cl)c(Cl)c(Cl)c1Cl	0.917% (inactive)	
CCCCC(CC)CN (centres undefined)		inactive
O=NO		inactive
c1ccc2c(c1)[nH]c1ccccc12	2.35% (inactive)	
OCCNCCO	-3.58% (inactive)	
Nc1ccc(Cl)cc1Cl	11.7% (inactive)	
CCC(C)c1ccccc1O (centres undefined)		inactive
CC1=CC(C)(C)Nc2ccccc21		inactive
CN(C)C=O		inactive
Cc1ccc(N)c([N+](=O)[O-])c1	-3.25% (inactive)	
CCCCOCCO		inactive
CC(=O)OC/C=C(\C)CCC=C(C)C	-2.23% (inactive)	

Experiment: Cell Viability - LYMP2-013 (AID 970);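 further: cells exposed to compound for 24 h at 37 °C; nearly all actives have a fitted effect of over 55% in size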; further: potency means the concentration at half of the fitted maximal effect;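 on activity change, negative = cytotoxic: 0% = DMSO only and full inhibition = tetraoctylammonium bromide control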
Conditions: LYMP2-013 lymphoblastoid cells viability; series mostly up to 92.2 µM; activity change, negative = cytotoxic: at the top concentration
Method in brief: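 Acute toxicity was measured in human lymphoblastoid cells (2500/well) exposed to compound titrations for 24 hr, with ATP luminescence (CellTiter-Glo) as read-out and AC50 fitted by Hill equation.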

Structure (SMILES)	activity change, negative = cytotoxic	Potency
CCCN(CCC)C(=O)SCC	-5.29% (inactive)	
COc1ccc2nc(N)sc2c1	-0.505% (inactive)	
ClCCCl	-3.33% (inactive)	
CCC(O)OC(O)CC (centres undefined)		inactive
C=Cc1ccccc1Cl	-0.637% (inactive)	
c1ccc2c(c1)c1cccc3ccc4cccc2c4c31	-4.44% (inactive)	
Cc1cccc([N+](=O)[O-])c1C	-8.64% (inactive)	
CCCCCCCCO	3.44% (inactive)	
CC(C)=CCCC(C)CCO (centres undefined)	-10.3% (inactive)	
O=[N+]([O-])c1cccc(Cl)c1Cl	-8.36% (inactive)	
CCO[Si](CCCN)(OCC)OCC	-1.56% (inactive)	
Clc1cc(Cl)c(Cl)cc1Cl	-0.803% (inactive)	
CCO	-4.88% (inactive)	
C=CC(=O)OCCOCCOCCOCCOC(=O)C=C		20 µM (active) and 25.1 µM (active)
Clc1cc(Cl)c(Cl)c(Cl)c1Cl	-2.55% (inactive)	
CCCCC(CC)CN (centres undefined)		inactive
O=NO		inactive
c1ccc2c(c1)[nH]c1ccccc12	-7.66% (inactive)	
OCCNCCO	-0.604% (inactive)	
Nc1ccc(Cl)cc1Cl	-3.18% (inactive)	
CCC(C)c1ccccc1O (centres undefined)		inactive
CC1=CC(C)(C)Nc2ccccc21		inactive
CN(C)C=O		inactive
Cc1ccc(N)c([N+](=O)[O-])c1	-1.87% (inactive)	
CCCCOCCO		inactive
CC(=O)OC/C=C(\C)CCC=C(C)C	-7.77% (inactive)	

Experiment: Cell Viability - LYMP2-015 (AID 971);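 further: 0% = DMSO only and full effect = 92 µM tetraoctylammonium bromide; nearly all actives have a fitted effect of over 55% in size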
Conditions: LYMP2-015 lymphoblastoid cell viability; series mostly up to 92.2 µM; activity change, negative = lower viability: at the top concentration
Method in brief: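 Acute toxicity was scored as a concentration-dependent drop in intracellular ATP in lymphoblastoid cells after 24 hr compound exposure in complete medium. Detection used CellTiter-Glo luciferase luminescence.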

Structure (SMILES)	Potency	activity change, negative = lower viability
CCC(O)OC(O)CC (centres undefined)	inactive	
C=Cc1ccccc1Cl		-3.48% (inactive)
CCCCCCCCO		-10.3% (inactive)
CC(C)=CCCC(C)CCO (centres undefined)		-8.89% (inactive)
O=[N+]([O-])c1cccc(Cl)c1Cl		-2.52% (inactive)
Clc1cc(Cl)c(Cl)c(Cl)c1Cl		-1.01% (inactive)
O=NO	inactive	
OCCNCCO		5.31% (inactive)
Nc1ccc(Cl)cc1Cl		-12.3% (inactive)
CCCCOCCO	inactive	

Experiment: Cell Viability - LYMP2-017 (AID 972);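 further: cells exposed to compound for 24 hours at 37 °C; nearly all actives have a fitted effect of over 55% in size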; further: potency means the concentration at half of the fitted maximal effect; on activity change, negative = cytotoxicity: on the % scale 0 is the no-effect control and ±100 the full control effect
Conditions: LYMP2-017 lymphoblastoid cell viability; series mostly up to 92.2 µM; activity change, negative = cytotoxicity: at the top concentration
Method in brief: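 Steps: plate 2500 lymphoblastoid cells per well; incubate 5 hr at 37 C; add compound across a concentration series and incubate 24 hr at 37 C; add CellTiter-Glo and read luminescence after 30 min at room temperature; fit Hill curves for AC50.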

Structure (SMILES)	activity change, negative = cytotoxicity	Potency
CCCN(CCC)C(=O)SCC	1.5% (inactive)	
COc1ccc2nc(N)sc2c1	2.62% (inactive)	
ClCCCl	-6.38% (inactive)	
CCC(O)OC(O)CC (centres undefined)		inactive
C=Cc1ccccc1Cl	-1.15% (inactive)	
c1ccc2c(c1)c1cccc3ccc4cccc2c4c31	-9.8% (inactive)	
Cc1cccc([N+](=O)[O-])c1C	3.82% (inactive)	
CCCCCCCCO	-5.77% (inactive)	
CC(C)=CCCC(C)CCO (centres undefined)	-14.5% (inactive)	
O=[N+]([O-])c1cccc(Cl)c1Cl	-10.8% (inactive)	
CCO[Si](CCCN)(OCC)OCC	-13.4% (inactive)	
Clc1cc(Cl)c(Cl)cc1Cl	-7.54% (inactive)	
CCO	-1.83% (inactive)	
C=CC(=O)OCCOCCOCCOCCOC(=O)C=C		20 µM (active)
Clc1cc(Cl)c(Cl)c(Cl)c1Cl	-2.6% (inactive)	
CCCCC(CC)CN (centres undefined)		inactive
O=NO		inactive
c1ccc2c(c1)[nH]c1ccccc12	-6.87% (inactive)	
OCCNCCO	0.552% (inactive)	
Nc1ccc(Cl)cc1Cl	7.42% (inactive)	
CCC(C)c1ccccc1O (centres undefined)		inactive
CC1=CC(C)(C)Nc2ccccc21		inactive
CN(C)C=O		inactive
Cc1ccc(N)c([N+](=O)[O-])c1	0.336% (inactive)	
CCCCOCCO		inactive
CC(=O)OC/C=C(\C)CCC=C(C)C	4.02% (inactive)	
